The source of these data is the supplement of paper PMC6555819.

The test system of the assay is RARg:RXRa (NR concentration 270 nM, RXRa partner concentration 90 nM). As to the kind of experiment: PBM binding z-score (relative to random genomic background probes); higher = stronger binding; sequences stand for … in GC…GCGATTGACAGCGTAGAATGAAGG
The method, boiled down: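 Probes were double-stranded and carried 34-nt variable regions with direct-repeat seeds, single-nucleotide variants, half-site ablations and random human genomic background sequences, printed on custom Agilent 4×180K protein-binding microarrays. Arrays were incubated 1 h with ligand-free nuclear receptor dimers in PBS pH 7.4, 2% milk, 0.02% Triton X-100, 1 mM DTT, 0.2 mg/mL BSA and 0.4 mg/ml salmon testes DNA. Antibodies against each partner (one per run) detected binding, and scanned fluorescence was regression-normalized. Binding z-scores use the random background probes as reference.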
For the sequence CATGCTAGGTCAATGGTCAGCTAAAGCAGCTCGC, the PBM binding z-score stood at 3.81.

TTACCAAGGTGAAGGTCGTTGACCCCTCTGTAGA came in with a PBM binding z-score of 3.33.

TTACCAGGGTGAGCTGAGGTCGTTGATCCAACTC gave a PBM binding z-score of 1.08.

As to CCTACTGGGCCCTCAGGTCATTGATATCAACGTT, the PBM binding z-score was found to be 1.1.

In turn, ACTAGCAGGCTAAGGGTCACTCAAGATTAGTCCG came in with a PBM binding z-score of 3.88.

TCTTTTAGATCAGCAGGTTAAGAAAGCTGGCCAA displayed a PBM binding z-score of 0.209.

The sequence AGAATGAGGTTATTAAGTTCAGGGAATTGCGGTC showed a PBM binding z-score of 2.35.

Sequence CGGCCTAGGTCAGGGCCAGTATAGGAGGAACGTT had a PBM binding z-score of 2.84.

In turn, ACTATTAGTTGACTGAGGGCAACCGATACGACGC displayed a PBM binding z-score of 0.837.

As to CATTACGGGTCACGAGGTTATAGCACGACGAGCG, the PBM binding z-score stood at 6.35.

Consider CTACCAAGGTGAACAAGGTCATTGATTACTATTC, for which the PBM binding z-score was found to be 3.75.

In the case of TCTGCTAGTTCAGTTGGTCAGCTAACGAGCTGCC, the PBM binding z-score is -0.136.

The sequence GCTAGTTGGTCAGTAAAAGGTCACAAACCGGTCG registered a PBM binding z-score of 4.99.

Consider ATCGAGAGGTCGTGAGGTGAGTATACAGAAAGGC, for which the PBM binding z-score worked out at 3.66.

In turn, CGTCCAAGGTCAAACGTCAGTGAAGAGATGACGG came in with a PBM binding z-score of 6.09.

In the case of ATTTCTAGGTAACCAAGTTCAGTGAATGCCGAAC, the PBM binding z-score turned out to be 0.786.

Consider CGTCAAAGTTCACGGTAACGTAACAGAAAGCAGC, for which the PBM binding z-score was found to be 6.31.

TTACCAAGGTGAAAGGTCGTAGATGCACGCCTTG: the PBM binding z-score was 4.5.

ATATCTAGGTAACCAAGTTCAGTGAATGCCGAAC gave a PBM binding z-score of 0.963.

In the case of ATCTCAAGGTAAAGTTCAGTGAAAGATCGATAGA, the PBM binding z-score was 2.43.

For the sequence CCTACTGGGCCATCAGGGCATTGATATCAACGTT, the PBM binding z-score was 0.0558.

Take CCTATGAGTTGACCATAAGGGCAACCGAAGCTCG: the PBM binding z-score is 2.18.

In the case of TCTGCTAGGTGAGTTGGTCAGCTAACGAGCTGCC, the PBM binding z-score is -0.346.

On to GGAACGAGGGCAAAGTTGCTAGCATCTGTCGACG, for which the PBM binding z-score was 1.27.

The sequence ATCGCTAGGTAAGACTCAGTTCAGTGAAGAACGC returned a PBM binding z-score of -0.35.

In turn, ATCTCAAGGTAACAAGTTCAGTGAAAGAGAGGAC gave a PBM binding z-score of 1.79.

Consider CCTTACGGCTCACTGACAGGTTATAGCATTTGGA, for which the PBM binding z-score is 0.216.

Turning to TCTATTGGTTGAAGGGCAACCGACGAGTCCGTTT, the PBM binding z-score came to 0.455.

As for TCTATTAGTTGAAGCGCAACCGACGAGTCCGTTT, the PBM binding z-score was -0.0942.

For the sequence CGCCCAAGGTCATAGGAGGTCAGTGAAGACAGAT, the PBM binding z-score stood at 6.7.

In the case of ATATCTAGGTTAAGGGTCATTCAGGTTGGTTCGC, the PBM binding z-score was determined as 4.82.

Sequence CAAACTAGGTCACGAAAGGTCAAAGTAGAATGAC registered a PBM binding z-score of 7.93.

Take ACTATTAGTTGACTTAGGGCAACCGGTACGACGC: the PBM binding z-score was 0.684.

CAAACTAGGTCAAAGTCAAAGTCGGTTTGTGCCA had a PBM binding z-score of 3.87.

Consider CCTACTGGGCCATTCAGAGGTCATTTATCATATG, for which the PBM binding z-score was found to be 3.91.

TCATATAGGTAAATGCTAGGTTAAAGTCCGATCT gave a PBM binding z-score of 0.772.

In the case of TTACCAAGGTGAGGGTCGTTGATCCCTCTGTAGA, the PBM binding z-score came to 0.785.

Sequence CCTAGCAGGCCAGGGTCAATCAAGCATTTCGCTT returned a PBM binding z-score of 3.32.

With TCTCAAAGTTCAAAGGTAACGTAAGTATCCACAC, the PBM binding z-score worked out at 6.13.

Turning to ATATGTAGGTTATCGGGTCATTTAGTTTGCGCAT, the PBM binding z-score amounted to 3.19.
